Screening results (PubChem)
In the library only some 21% were active in any assay of this set; here they are far more common.
Pf growth 48h: P. falciparum growth inhibition at 48 hours (one generation); P. falciparum luciferase growth in erythrocytes, 48 h; Potency, µM (top dose mostly 28.7 µM), actives largely listed as inhibitors; hit rate 5.9% among 310,000; AID 504832
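Firefly luciferase activity from engineered P. falciparum reports growth; inhibitors lower the luminescent signal. Cultures contained 2% hematocrit erythrocytes at 0.1% final parasitemia.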
NS1 function inh: influenza NS1 inhibition | Potency, µM (doses to about 46.1 µM) | hit rate 0.4% among 270,000; calls by dose curve; note: actives are rising curves; nearly all actives have a fitted effect of over 50% in size
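Recovery from NS1-induced slow growth read by OD600 in budding yeast switched to galactose assay medium (pH 6.0, -URA) at 1:100 dilution. Compound 23 nl per well; the matching strain lacking NS1 serves as control.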
Shiga inhibitor: Shiga toxin inhibition | Vero cells, Shiga toxin protein synthesis inhibition reporter | inhibition, % at 38.7 µM | hit rate 9.2% among 290,000 | AID 2315; in the data active = inhibition mostly above about 28%, no sharp cut-off; inactive = mostly below about 43%
FBPA Giardia inh: blocks Giardia fructose-bisphosphate aldolase activity | A8B2U2 | purified Giardia FBPA | Potency, µM (series often up to 59.6 µM), usual class: inhibitors | hit rate 0.71% among 290,000; note: nearly all actives have a fitted effect of over 55% in size
Target sequence (A8B2U2 whole entry, looked up): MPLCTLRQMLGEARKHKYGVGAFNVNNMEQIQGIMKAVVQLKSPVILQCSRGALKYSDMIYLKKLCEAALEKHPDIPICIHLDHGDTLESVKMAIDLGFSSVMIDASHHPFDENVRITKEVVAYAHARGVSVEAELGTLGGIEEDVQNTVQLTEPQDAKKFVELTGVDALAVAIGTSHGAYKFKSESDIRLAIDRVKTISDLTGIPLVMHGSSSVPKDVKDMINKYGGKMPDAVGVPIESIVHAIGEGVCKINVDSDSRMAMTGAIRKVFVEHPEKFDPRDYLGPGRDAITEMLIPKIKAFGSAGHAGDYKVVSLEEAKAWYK
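Giardia FBPA (40 nM reagent) was preincubated 10 min at RT with compound (up to 57.5 uM final), then substrate plus GAPDH/TPI/NAD/arsenate coupling system with diaphorase/resazurin was added; resorufin fluorescence (525/598 nm) was read after 20 min.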
Pf growth 96h: P. falciparum growth inhibition at 96 hours. P. falciparum luciferase reporter growth, 96 h. Potency, µM (highest dose often 28.7 µM), hits mostly inhibitors. hit rate 6.9% among 320,000. AID 504834
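Parasite growth measured via integrated firefly luciferase reporter in P. falciparum. Infected erythrocytes at 2% hematocrit, 0.05% parasitemia final were treated 96 hours at 37 C under 5% CO2, and luminescence was read.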
CHX counter: counter-screen hit for Shiga toxin inhibitors, cycloheximide; cell reporter, cycloheximide protein synthesis inhibition counterscreen; max response, %; hit rate 12% among 300,000; in the data active = max response mostly above about 13%, no sharp cut-off; inactive = mostly below about 14%; note: read at 38.3 µM for the half of the compounds with a filed dose
Each line names hits and unclear results; the compound was inactive in the other large screens. Unless noted, calls come from the whole dose curve; as a rule, active = well fitted curve in the direction sought with a large enough effect; inconclusive = small, poorly fitted or top-dose-only effect, or another doubt; inactive = no such curve, though single readings can be large; an effect the other way counts as inactive or inconclusive.

Cc1ccc(/C=N/N=C/c2ccc(C)s2)s1	Shiga inhibitor active, CHX counter 71
COc1ccc(-c2cc3ccccc3[nH]2)cc1	Shiga inhibitor 100, CHX counter 42
COc1cc(C(=O)Nc2ccc3c(c2)ncn3C(C)(C)C)cc(OC)c1OC	Pf growth 48h inconclusive, Pf growth 96h inconclusive
COC(=O)c1ccc(OC)c(CSc2nnc(-c3ccc(C(C)(C)C)cc3)o2)c1	Pf growth 96h 0.66µM (no result: Pf growth 48h)
Cc1nc(C)c(C(=O)Nc2ccccc2)s1	none
CN(C1CCCCC1)S(=O)(=O)c1ccc2c(c1)c(=O)c(C(=O)NCCCN1CCCC1)cn2C	Pf growth 96h 13µM (no result: Pf growth 48h)
COc1ccc(CN(C)C(=O)c2ccc(COc3ccccc3)cc2)c(OC)c1	Pf growth 48h inconclusive, Pf growth 96h inconclusive
Nc1c(S(=O)(=O)c2ccccc2)c2nc3ccccc3nc2n1/N=C/c1cccc(O)c1	none
Cc1ccccc1CN1C[C@@H]2C[C@@H](c3cn[nH]c3-c3ccccc3)N3CCC[C@@]23C1=O	Pf growth 48h 1.7µM, Pf growth 96h inconclusive
Cc1ccc(C(=O)Nc2cccc(NC(=O)c3ccc(C)o3)n2)o1	Pf growth 96h inconclusive
CC(C1CCN(Cc2nc(C3CC3)no2)CC1)N1CCOCC1 (centres undefined)	Pf growth 96h 13µM
COc1ccc(CCN2CC(C(=O)NCCN3CCCC3=O)CCC2=O)cc1 (centres undefined)	Pf growth 48h inconclusive, NS1 function inh inconclusive
CC(=O)Nc1ccc(NC(=O)C2CCCN2C(=O)Nc2ccc(F)c([N+](=O)[O-])c2)cc1 (centres undefined)	none
Cc1cc(C)c2oc(=O)cc(CN3CCC(C)CC3)c2c1	Pf growth 48h 10.4µM, Pf growth 96h inconclusive
Cc1ccc(NC2CC(=O)N(CCc3ccccc3)C2=O)cc1 (centres undefined)	CHX counter 17.9 (no result: Pf growth 48h)
CN(Cc1ccccc1)C(=O)c1ccco1	Pf growth 96h 12µM
N/C(=N\OC(=O)COc1ccc2ccccc2c1)c1ccccn1	Shiga inhibitor 128, CHX counter 67
CC(=O)c1ccc(S(=O)(=O)N2CCN(C(=O)CN3C(=O)NC4(CCCC4)C3=O)CC2)cc1	none (no result: NS1 function inh, Shiga inhibitor, FBPA Giardia inh, CHX counter)
O=C(CN1C(=O)C2C3C=CC(C4CC34)C2C1=O)Nc1cnc2ccccc2c1 (centres undefined)	none
CC(=O)c1ccc(N2CCN(C(=S)NCc3ccco3)CC2)cc1	Pf growth 96h 13.1µM (no result: NS1 function inh)
COc1ccc(CN(Cc2cc3cc(OC)c(OC)cc3[nH]c2=O)C(=O)NC2CCCCC2)cc1	Pf growth 96h 1.7µM (no result: Pf growth 48h)
CC(C)CCN1CCC(n2nccc2NC(=O)c2ccc3c(c2)OCO3)CC1	none
Cc1ccc(Nc2ncccc2C(=O)O)cc1C	Shiga inhibitor 92, CHX counter 21
Cc1c(C(=O)O)cccc1-c1ccc(/C=C2/NC(=O)N(c3ccccc3)C2=O)o1	CHX counter 28
Cc1ccc(OCC(=O)NCCCNC(=O)c2ccncc2)cc1	Pf growth 48h inconclusive
O=C1CC[C@@]23CCCN2C(=O)CCCC3C1 (some centres undefined)	none (no result: Pf growth 48h, NS1 function inh, Pf growth 96h)
CCSc1nnc(NC(=O)C2CCCCC2)s1	Shiga inhibitor 61.6, CHX counter 25.1 (no result: Pf growth 96h)
CCCCCCc1cc2cc(C(N)=O)c(=N)oc2cc1O	Pf growth 96h inconclusive (no result: Pf growth 48h)
Fc1ccc(CNc2cnccn2)cc1	none
CCCCOc1ccc(C(=O)NCCCC(=O)N2CCCCC2)cc1	Pf growth 48h inconclusive
CCCCNC(=S)Nc1cc([N+](=O)[O-])ccc1C	Pf growth 48h inconclusive, Pf growth 96h inconclusive
Cc1ccc(N(C)S(=O)(=O)c2csc(C(N)=O)c2)cc1C	Pf growth 96h inconclusive (no result: Pf growth 48h)
CCCCCc1nnc(NC(=O)CN2C(=O)C3CCCCC3C2=O)s1 (centres undefined)	none (no result: FBPA Giardia inh)
Cc1ccc([N+](=O)[O-])cc1NC(=O)c1cccnc1	Pf growth 96h 10µM
COc1ccc2oc(C(=O)NCCc3ccccc3)c(C)c2c1	none (no result: NS1 function inh, Shiga inhibitor, FBPA Giardia inh, CHX counter)
COc1ccc(N2CCOCC2)c(NC(=O)c2cccc3ccccc23)c1	Pf growth 48h 3.7µM
O=C(COc1ccccc1Br)Nc1ccc(S(=O)(=O)N2CCCC2)cc1	Pf growth 48h 5.9µM, Pf growth 96h inconclusive (no result: NS1 function inh, Shiga inhibitor, FBPA Giardia inh, CHX counter)
COCCN1C(=NCCCOC(C)C)N[C@@H](c2ccccc2)C(C(=O)OC)=C1C	Pf growth 48h inconclusive
CC(OC(=O)c1cn(-c2ccccc2)nc1-c1cccnc1)C(N)=O (centres undefined)	none (no result: NS1 function inh)
C=CCC(CC(O)COCCC)C(=O)NNC(=S)Nc1ccccc1 (centres undefined)	Shiga inhibitor 71, Pf growth 96h inconclusive, CHX counter 36
CN(CCCC[C@H](CNCc1ccc(-c2ccccc2)cc1)N1C[C@H](c2ccccc2)N(CCc2ccc(Cl)c(Cl)c2)C(=O)C1=O)Cc1ccc(-c2ccccc2)cc1	Pf growth 48h inconclusive, Pf growth 96h 3.7µM
COc1ccc(C(=O)N/N=C(\C)CC(=O)N2CCN(C=O)CC2)cc1	CHX counter 31
COc1cccc2cc(CC(=O)c3cc(C)ccc3C)c(=O)oc12	Pf growth 48h inconclusive, Shiga inhibitor 71, CHX counter 28
CCCC1(C)NC(=O)c2ccccc2O1 (centres undefined)	Pf growth 96h inconclusive
COc1cccc(C(=O)Nc2nc(-c3ccc4c(c3)OCO4)cs2)c1	none
CCN(CC)CCSc1nnc2c3ccccc3n(Cc3ccccc3)c2n1	Pf growth 48h 5.2µM, Pf growth 96h inconclusive
Cc1ccc(NS(=O)(=O)c2ccc3c(c2)CCN3C(=O)CCC(=O)O)cc1Cl	Pf growth 96h inconclusive
O=C(Cn1cnc(S(=O)(=O)N2CCCCC2)c1)NCc1ccco1	Pf growth 96h inconclusive (no result: FBPA Giardia inh)
O=C(O)C1C2C=CC(C2)C1C(=O)NCc1ccc(Cl)cc1Cl (centres undefined)	none
O=C(c1ccc2c(=O)n3c(nc2c1)CCCCC3)N1CCN(c2ccccc2)CC1	none
CN(C)/C=N/c1nc(-c2ccc3c(c2)OCO3)cs1	Shiga inhibitor 178, CHX counter 53
Cc1noc(C)c1COC(=O)c1cc(C)n(-c2ccccc2)c1C	Shiga inhibitor 38, CHX counter 51
Cc1ccc2c(c1)N(C(=O)CCC(=O)NCCN1CCOCC1)CC(C)O2 (centres undefined)	none
COC(=O)NC(CC(C)=O)c1cccc(F)c1 (centres undefined)	none (no result: Pf growth 48h, NS1 function inh, Shiga inhibitor, Pf growth 96h, CHX counter)
CCOC(=O)c1ccc(-c2ccc(CO)o2)cc1	Shiga inhibitor 84, CHX counter 34
